In PubChem BioAssay (NCATS):
Inconclusive results are not listed. Calls of active or inactive are those of the source. Unless noted, the call rests on the fitted dose curve; in most records, active means well fitted curve in either direction with a large enough effect (not every such curve was filed as active); inconclusive means small, poorly fitted or top-dose-only effect, or another doubt; inactive means flat fitted curve, though single readings scatter.

Experiments:
[1] = AP1 Signaling Pathway (AID 357); settings: ME-180 AP-1-bla reporter, EGF-induced, beta-lactamase ratio, 5 h; at 17.2 µM (top of the series) unless noted; further: on the % scale 0 is the no-effect control and ±100 the full control effect
Method in brief: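 AP-1-bla ME-180 cells with beta-lactamase reporter under AP-1 response element, stimulated with EC50 EGF; compounds titrated, 5 hours at 37 degrees Celsius. CCF4 read at 460/530 nm ratio; positive and negative modulators judged by AC50.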

[2] = NFAT Signaling Pathway (AID 444); settings: Jurkat NFAT-bla M1, carbachol, beta-lactamase ratio, 5 h; at 17.2 µM (top of the series) unless noted;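 further: carbachol stimulus at about its EC50 of 1 µM final; on the % scale 0 is the no-effect control and ±100 the full control effect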
Method in brief: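 Jurkat cells with NFAT-driven β-lactamase reporter and co-expressed M1 receptor, stimulated with carbachol (final 1 uM, ~EC50), compound titration, 5 h at 37 °C. CCF4 loaded 1 h at RT; 460/530 nm ratio gave %activity and AC50.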

[3] = Stat Signaling Pathway (AID 446); settings: ME-180 SIE beta-lactamase reporter, IL-6 stimulated, 5 h; at 17.2 µM (top of the series) unless noted;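 further: ME-180 cervical cancer cells given 40 pM IL-6 alongside compound; SIE-controlled beta-lactamase reporter measured as 460/530 nm FRET emission ratio; on the % scale 0 is the no-effect control and ±100 the full control effect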
Method in brief: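 Screening format detects activators and inhibitors alike: ME-180 SIE-bla cells stimulated at 40 pM IL-6 for 5 hrs with compound, then dual-emission beta-lactamase read at 405 nm excitation.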

[4] = target: Glucocorticoid receptor (Homo sapiens) (UniProt P04150); experiment: GR-GFP Redistribution (AID 450;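 active means compounds whose dose series gives a full or clear partial fitted curve of increased nuclear translocation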; further: potency means the concentration at half of the fitted maximal effect)
[5] = target: Glucocorticoid receptor (Homo sapiens) (UniProt P04150); experiment: GR-EFC Redistribution (AID 451; calls by dose curve; further: potency means the concentration at half of the fitted maximal effect); settings: CHO-K1 GR-EFC translocation, beta-gal luminescence, 2 h
Method in brief: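 CHO-K1 cells expressing nuclear EA and GR-ED fragments of b-gal; compounds titrated up to 46 uM final, 2 h at 37 C. GR nuclear translocation read as complemented b-gal luminescence after 1 h RT detection.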

[6] = target: Mitogen-activated protein kinase 10 (Mus musculus) (UniProt Q61831); experiment: JNK3 AlphaScreen Assay (AID 530);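 further: kinase came from lysate of stimulated human HepG2 cells; signal reports phosphorylation of biotinylated GST-cJun 1-79 at Ser73 with 10 µM ATP; on the % scale 0 is the no-effect control and ±100 the full control effect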
Method in brief: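 Pre-activated (IL-1β/TNFα) JNK3 in HepG2 lysates phosphorylates biotin-GST-cJun(1-79), 10 uM ATP; anti-phospho-cJun(Ser73) AlphaScreen read at room temperature, pH 7.6 Tris buffer. Compounds pre-incubated 15 min as titrations.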

[7] = target: 3',5'-cyclic-AMP phosphodiesterase 4B (Homo sapiens) (UniProt Q07343); experiment: qHTS Assay for Inhibitors of PDE-IV (AID 607; active means well fitted activation curve with a large enough effect in the main read-out, with a control signal flat, not every such curve was filed as active; further: % of control where 0% means no effect)
Method in brief: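 The readout is membrane depolarisation from a cAMP-sensing CNG channel, detected with a potential dye at ex 535/em 590. Cells were HEK293-derived (endogenous PDE-IV) at 1000 cells/well, titrated up to 22.9 uM final.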

[8] = target: Guanine nucleotide-binding protein G(i) subunit alpha-1 (Homo sapiens) (UniProt P63096); experiment: qHTS Assay for Inhibitors of RGS12 GoLoco Motif Activity (Green Fluorophore) (AID 879; active means well fitted curve in the direction sought with a large enough effect; an effect the other way counts as inactive or inconclusive;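 further: 0% = labeled peptide with Gαi1 and full inhibition = labeled peptide alone without protein; negative values mean loss of peptide binding seen as reduced polarization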)
Method in brief: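 Fluorescence polarization assay: 50 nM Gαi1 with 10 nM FITC-labeled RGS12 GoLoco peptide in 10 mM Tris pH 7.5, 150 mM NaCl, 0.1 mM GDP, 0.05% NP40, 10 min at room temperature with compound.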

[9] = qHTS Assay for Identification of Small Molecule Antagonists for NFkB Signaling Pathway (AID 895; active means well fitted inhibition curve with a large enough effect in the signal ratio, with a control signal flat, not every such curve was filed as active; the % refers to the signal ratio; further: potency means the concentration at half of the fitted maximal effect)
Method in brief: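 ME-180 NFkB-bla cells (beta-lactamase under NFkB response element), plated overnight, treated with compound then 10 pM TNF alpha (about EC50) for 5 hrs at 37 C. LiveBLAzer FRET read at 460/530 nm emission, 405 nm excitation.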

[10] = qHTS Assay for Identification of Small Molecule Agonists for Thrombopoietin (TPO) Signaling Pathway (AID 917; active means well fitted curve in the direction sought with a large enough effect; an effect the other way counts as inactive or inconclusive; further: potency means the concentration at half of the fitted maximal effect)
Method in brief: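 Murine Ba/F3 cells expressing human TPO receptor and GPIIb-promoter luciferase, IL-3-starved overnight, given compound plus TPO at 26 pM (EC50). After 24 h at 37 C, 5% CO2, luminescence read.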

[11] = target: Muscarinic acetylcholine receptor M1 (Rattus norvegicus) (UniProt P08482); experiment: qHTS Assay for Antagonists of Acetylcholine Muscarinic M1 Receptor: Measurement of IP-One Response (AID 944; active means well fitted curve in the direction sought with a large enough effect; an effect the other way counts as inactive or inconclusive; further: nearly all actives have a fitted effect of over 75% in size)
Method in brief: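 M1-CHO (rat), 2000 cells/well, overnight recovery; cpd 10 min; carbachol EC80 (200 nM), 30 min, HEPES buffer + 50 mM LiCl pH 7.4; IP-One HTRF, Ex 337, Em 620/665 nm.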

[12] = target: Pyruvate kinase (Leishmania mexicana) (UniProt Q27686); experiment: qHTS Validation Assay for Inhibitors of Leishmania Mexicana Pyruvate Kinase (AID 945; active means well fitted curve in the direction sought with a large enough effect; an effect the other way counts as inactive or inconclusive;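 further: 0% = DMSO only neutral control wells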)
Method in brief: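 Read-out: luminescence from PKLight stop/detection reagent, data normalized to DMSO. Reaction: 0.2 nM E451W LmPYK, 0.5 mM PEP, 0.1 mM ADP, pH 7.2, 1 h room temperature.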

[13] = target: Pyruvate kinase PKM (Homo sapiens) (UniProt P14618); experiment: qHTS Assay for Activators of Human Muscle Pyruvate Kinase (AID 954; active means well fitted curve in the direction sought with a large enough effect, not every such curve was filed as active;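 further: 0% = uninhibited enzyme and -100% = no enzyme or full thiadiazolimine inhibition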)
Method in brief: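 Reaction: 0.1 nM purified PKM2 with 0.5 mM phosphoenolpyruvate and 0.1 mM ADP, room temperature, 1 h. Readout: luciferase-based ATP luminescence after stop reagent. Activators judged against a 0.3 nM enzyme column.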

[14] = target: Alpha-galactosidase A (Homo sapiens) (UniProt P06280); experiment: Counterscreen for Glucocerebrosidase Inhibitors: qHTS Assay for Human alpha-Galactosidase at pH 4.5 (AID 992; active means well fitted curve in the direction sought with a large enough effect; an effect the other way counts as inactive or inconclusive; further: 0% is about no effect)
Method in brief: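 Concentration-response curves (0.7 nM to 77 uM final) were modeled with the Hill equation to give AC50. Reactions: 2 nM enzyme, 80 uM fluorogenic alpha-galactoside, pH 4.5 citric acid buffer, 20 min, room temperature.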

[15] = target: alpha-glucosidase (Oryza sativa, rice) (UniProt Q653V4); experiment: Counterscreen for Glucocerebrosidase Inhibitors: qHTS Assay for Rice alpha-Glucosidase at pH 5.0 (AID 997; active means well fitted curve in the direction sought with a large enough effect; an effect the other way counts as inactive or inconclusive;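 further: 0% = full activity with enzyme and -100% = basal without enzyme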)
Method in brief: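 Rice alpha-glucosidase (4 nM final) with 400 uM 4-methylumbelliferyl-alpha-D-glucopyranoside in citrate buffer pH 5.0, 20 min at room temperature, stopped at pH 10; fluorescence 365/440 nm, compounds 0.7 nM–77 uM, AC50 from Hill fits.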

[16] = target: Cytochrome P450 3A4 (Homo sapiens) (UniProt P08684); experiment: qHTS Assay for Activators of Cytochrome P450 3A4 (AID 885; active means well fitted curve in the direction sought with a large enough effect; an effect the other way counts as inactive or inconclusive; further: nearly all actives have a fitted effect of over 65% in size)
Method in brief: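 Steps: enzyme/substrate mix dispensed; compound added, 10 min RT; NADPH regeneration solution added, 60 min RT; luciferin detection buffer stops reaction; 20 min later luminescence measured.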

[17] = target: DNA dC->dU-editing enzyme APOBEC-3G (Homo sapiens) (UniProt Q9HC16); experiment: qHTS for inhibitors of Vif-A3G interactions: Validation (AID 588379; active means well fitted curve in the direction sought with a large enough effect; an effect the other way counts as inactive or inconclusive; further: 0% is about no effect)
Method in brief: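 HeLa cells stably expressing Vif and A3G-eYFP, 700 cells/well, incubated overnight at 37 deg C, then exposed to compound overnight at 37 deg C. Inhibition of Vif-mediated degradation read as increased yellow fluorescence (Ex 488/Em 500-530) by laser-scanning cytometry.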

[18] = target: Tyrosyl-DNA phosphodiesterase 1 (Homo sapiens) (UniProt Q9NUW8); experiment: Confirmation Assay for Inhibitors of Tyrosyl-DNA Phosphodiesterase (TDP1) (AID 489007; active means well fitted curve in the direction sought with a large enough effect; an effect the other way counts as inactive or inconclusive; further: potency means the concentration at half of the fitted maximal effect; nearly all actives have a fitted effect of over 40% in size); settings: recombinant human TDP1 enzymatic activity, dose-response
Method in brief: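 Tdp1 1 nM + cpd, 15 min RT; add biotin/phosphotyrosine-FITC oligo 15 nM, 5 min RT; add AS donor/acceptor beads 10 ug/ml, 10 min RT; read AlphaScreen. No-enzyme wells = max signal.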

[19] = target: Muscarinic acetylcholine receptor M1 (Rattus norvegicus) (UniProt P08482); experiment: qHTS Assay for Antagonists of Acetylcholine Muscarinic M1 Receptor: Kinetic Measurement of Intracellular Calcium Response (AID 943; active means well fitted curve in the direction sought with a large enough effect; an effect the other way counts as inactive or inconclusive;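 further: Fluo-4 calcium signal as peak divided by basal fluorescence over 4 min; nearly all actives have a fitted effect of over 75% in size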)
Method in brief: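 Rat M1-CHO cells, 2000/well, overnight → Fluo-4 no-wash dye with probenecid, 1 h 37C → compound 10 min, room temp → basal read 6 s → carbachol EC80 (100 nM) → 4 min kinetic read; peak/basal.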

[20] = Confirmation and Secondary Assay for Modulators of Hemoglobin Beta Chain Splicing at IVS2 705 locus (AID 930; active means well fitted curve in the direction sought with a large enough effect; an effect the other way counts as inactive or inconclusive;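 further: HeLa cells stably expressing the EGFP-705 splicing reporter; GFP fluorescence per well restored by corrected splicing of the IVS2-705 intron in EGFP; % of control where 0% means no effect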)
Method in brief: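 Secondary splice-site specificity test uses HeLa expressing CMV-driven EGFP interrupted by IVS2-705; cells were treated 2 days at 37C with 500 nM antisense PNA as positive control.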

Glucocorticoid receptor (Homo sapiens), sequence (P04150 whole entry, looked up, the tested form may be a part): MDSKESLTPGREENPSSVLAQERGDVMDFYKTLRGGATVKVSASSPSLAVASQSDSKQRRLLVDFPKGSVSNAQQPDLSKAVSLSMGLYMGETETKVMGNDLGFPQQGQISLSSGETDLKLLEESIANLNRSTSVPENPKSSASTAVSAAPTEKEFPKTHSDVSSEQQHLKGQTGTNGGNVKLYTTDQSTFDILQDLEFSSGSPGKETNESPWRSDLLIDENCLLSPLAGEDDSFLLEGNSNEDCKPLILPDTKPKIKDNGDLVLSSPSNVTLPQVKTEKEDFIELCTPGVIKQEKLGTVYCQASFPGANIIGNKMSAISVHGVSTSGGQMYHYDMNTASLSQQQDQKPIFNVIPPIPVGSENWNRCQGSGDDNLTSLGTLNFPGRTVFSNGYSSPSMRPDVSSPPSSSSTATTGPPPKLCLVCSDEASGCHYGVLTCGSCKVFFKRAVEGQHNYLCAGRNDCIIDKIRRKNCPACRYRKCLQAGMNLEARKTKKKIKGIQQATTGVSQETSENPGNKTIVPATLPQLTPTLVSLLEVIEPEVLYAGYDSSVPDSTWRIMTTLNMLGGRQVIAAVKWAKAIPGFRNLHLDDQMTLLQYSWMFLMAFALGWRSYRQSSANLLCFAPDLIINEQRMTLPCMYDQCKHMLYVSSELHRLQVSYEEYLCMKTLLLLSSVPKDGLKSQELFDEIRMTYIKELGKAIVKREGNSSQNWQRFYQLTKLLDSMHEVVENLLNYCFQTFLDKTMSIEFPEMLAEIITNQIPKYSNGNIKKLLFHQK
Muscarinic acetylcholine receptor M1 (Rattus norvegicus), sequence (P08482 whole entry, looked up): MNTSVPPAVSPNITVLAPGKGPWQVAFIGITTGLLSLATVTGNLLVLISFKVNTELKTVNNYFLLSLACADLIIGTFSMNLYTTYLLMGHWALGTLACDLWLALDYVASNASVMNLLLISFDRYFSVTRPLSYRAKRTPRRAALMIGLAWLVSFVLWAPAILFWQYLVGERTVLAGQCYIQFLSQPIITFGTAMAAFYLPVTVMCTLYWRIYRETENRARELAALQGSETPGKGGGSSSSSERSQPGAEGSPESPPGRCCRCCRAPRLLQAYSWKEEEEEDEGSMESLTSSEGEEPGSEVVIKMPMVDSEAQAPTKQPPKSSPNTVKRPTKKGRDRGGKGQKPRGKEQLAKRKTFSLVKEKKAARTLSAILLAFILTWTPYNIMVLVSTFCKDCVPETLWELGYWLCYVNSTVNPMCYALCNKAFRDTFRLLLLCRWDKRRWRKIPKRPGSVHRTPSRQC
Guanine nucleotide-binding protein G(i) subunit alpha-1 (Homo sapiens), sequence (P63096 whole entry, looked up): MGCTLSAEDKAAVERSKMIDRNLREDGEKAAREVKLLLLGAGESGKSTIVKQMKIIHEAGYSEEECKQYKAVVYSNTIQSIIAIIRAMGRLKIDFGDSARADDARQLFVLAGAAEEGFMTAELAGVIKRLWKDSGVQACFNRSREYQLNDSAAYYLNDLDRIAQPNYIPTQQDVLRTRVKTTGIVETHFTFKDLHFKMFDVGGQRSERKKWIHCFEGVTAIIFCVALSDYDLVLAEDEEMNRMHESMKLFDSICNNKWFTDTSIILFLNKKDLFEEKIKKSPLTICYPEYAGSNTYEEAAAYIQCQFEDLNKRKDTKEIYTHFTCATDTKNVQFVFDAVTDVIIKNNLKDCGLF
Alpha-galactosidase A (Homo sapiens), sequence (P06280 whole entry, looked up): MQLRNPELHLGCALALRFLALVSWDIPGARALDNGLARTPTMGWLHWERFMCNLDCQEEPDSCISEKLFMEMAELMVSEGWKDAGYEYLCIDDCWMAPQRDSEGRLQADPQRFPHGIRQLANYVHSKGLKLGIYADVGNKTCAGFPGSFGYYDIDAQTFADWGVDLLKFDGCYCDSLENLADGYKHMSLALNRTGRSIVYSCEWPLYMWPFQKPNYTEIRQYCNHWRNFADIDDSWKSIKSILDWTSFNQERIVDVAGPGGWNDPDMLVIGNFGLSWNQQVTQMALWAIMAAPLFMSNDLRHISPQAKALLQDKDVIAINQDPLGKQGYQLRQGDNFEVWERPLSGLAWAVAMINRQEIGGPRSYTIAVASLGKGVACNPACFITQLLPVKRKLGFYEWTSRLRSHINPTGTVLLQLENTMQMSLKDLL
Pyruvate kinase PKM (Homo sapiens), sequence (P14618 whole entry, looked up): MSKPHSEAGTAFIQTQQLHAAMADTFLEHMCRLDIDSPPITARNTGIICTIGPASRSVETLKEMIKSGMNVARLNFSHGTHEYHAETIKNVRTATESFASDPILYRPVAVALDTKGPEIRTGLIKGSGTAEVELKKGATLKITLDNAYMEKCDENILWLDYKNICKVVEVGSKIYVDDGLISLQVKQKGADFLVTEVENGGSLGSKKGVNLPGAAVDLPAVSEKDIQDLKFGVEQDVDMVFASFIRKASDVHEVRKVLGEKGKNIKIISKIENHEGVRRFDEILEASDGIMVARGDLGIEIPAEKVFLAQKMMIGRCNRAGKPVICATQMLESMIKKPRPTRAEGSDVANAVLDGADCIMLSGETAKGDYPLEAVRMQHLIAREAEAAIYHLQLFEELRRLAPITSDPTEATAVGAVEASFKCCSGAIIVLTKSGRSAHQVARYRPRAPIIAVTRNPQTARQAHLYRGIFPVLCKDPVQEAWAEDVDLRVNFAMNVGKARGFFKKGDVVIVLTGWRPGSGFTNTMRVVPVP
Pyruvate kinase (Leishmania mexicana), sequence (Q27686 2-499 E452W): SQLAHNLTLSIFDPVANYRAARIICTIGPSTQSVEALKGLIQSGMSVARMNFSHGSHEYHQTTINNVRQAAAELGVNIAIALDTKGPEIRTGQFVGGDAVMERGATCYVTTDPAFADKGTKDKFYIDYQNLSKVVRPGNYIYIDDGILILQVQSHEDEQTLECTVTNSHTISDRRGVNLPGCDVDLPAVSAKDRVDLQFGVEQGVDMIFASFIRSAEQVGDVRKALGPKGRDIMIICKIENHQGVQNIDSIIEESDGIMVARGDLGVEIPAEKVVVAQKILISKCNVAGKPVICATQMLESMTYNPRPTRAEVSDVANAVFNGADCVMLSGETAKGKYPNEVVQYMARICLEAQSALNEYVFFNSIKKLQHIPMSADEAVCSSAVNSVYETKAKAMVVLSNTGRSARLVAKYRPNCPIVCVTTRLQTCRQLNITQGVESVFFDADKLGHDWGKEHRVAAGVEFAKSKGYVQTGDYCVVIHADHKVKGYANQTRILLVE
3',5'-cyclic-AMP phosphodiesterase 4B (Homo sapiens), sequence (Q07343 whole entry, looked up): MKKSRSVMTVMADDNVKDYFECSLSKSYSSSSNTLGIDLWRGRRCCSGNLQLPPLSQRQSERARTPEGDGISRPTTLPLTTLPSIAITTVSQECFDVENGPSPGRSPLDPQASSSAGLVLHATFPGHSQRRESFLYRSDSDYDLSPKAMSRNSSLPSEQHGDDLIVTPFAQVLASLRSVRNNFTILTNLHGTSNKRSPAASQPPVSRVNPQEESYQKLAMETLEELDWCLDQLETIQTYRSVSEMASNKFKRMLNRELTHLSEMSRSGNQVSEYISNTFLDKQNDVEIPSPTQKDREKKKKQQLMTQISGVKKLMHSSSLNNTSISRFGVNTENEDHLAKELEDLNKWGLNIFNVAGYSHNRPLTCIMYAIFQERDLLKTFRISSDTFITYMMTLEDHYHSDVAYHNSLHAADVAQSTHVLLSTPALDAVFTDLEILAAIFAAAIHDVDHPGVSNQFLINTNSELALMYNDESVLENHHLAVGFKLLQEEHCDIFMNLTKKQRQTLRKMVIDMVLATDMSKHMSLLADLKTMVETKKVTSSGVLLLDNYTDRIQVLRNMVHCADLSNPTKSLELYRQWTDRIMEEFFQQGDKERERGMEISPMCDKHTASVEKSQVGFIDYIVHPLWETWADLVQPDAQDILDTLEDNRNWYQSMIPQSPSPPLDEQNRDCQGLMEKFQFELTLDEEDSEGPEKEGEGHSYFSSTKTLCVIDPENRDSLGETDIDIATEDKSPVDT
Tyrosyl-DNA phosphodiesterase 1 (Homo sapiens), sequence (Q9NUW8 whole entry, looked up): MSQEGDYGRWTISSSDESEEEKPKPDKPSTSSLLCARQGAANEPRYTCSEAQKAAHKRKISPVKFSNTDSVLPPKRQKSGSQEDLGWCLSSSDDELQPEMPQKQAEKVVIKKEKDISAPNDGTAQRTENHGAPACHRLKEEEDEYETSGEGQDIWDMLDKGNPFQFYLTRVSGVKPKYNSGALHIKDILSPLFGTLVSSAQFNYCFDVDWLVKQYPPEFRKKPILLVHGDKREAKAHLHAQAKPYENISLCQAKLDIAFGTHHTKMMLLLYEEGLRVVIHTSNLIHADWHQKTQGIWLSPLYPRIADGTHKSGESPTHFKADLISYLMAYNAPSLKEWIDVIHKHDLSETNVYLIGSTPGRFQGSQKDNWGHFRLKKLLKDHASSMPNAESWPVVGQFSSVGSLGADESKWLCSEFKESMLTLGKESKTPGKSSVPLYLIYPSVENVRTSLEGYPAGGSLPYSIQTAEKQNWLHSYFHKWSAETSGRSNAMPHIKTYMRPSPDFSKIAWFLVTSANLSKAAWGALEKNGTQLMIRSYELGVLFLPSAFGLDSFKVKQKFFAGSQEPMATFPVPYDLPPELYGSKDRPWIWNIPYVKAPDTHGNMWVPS
Cytochrome P450 3A4 (Homo sapiens), sequence (P08684 whole entry, looked up): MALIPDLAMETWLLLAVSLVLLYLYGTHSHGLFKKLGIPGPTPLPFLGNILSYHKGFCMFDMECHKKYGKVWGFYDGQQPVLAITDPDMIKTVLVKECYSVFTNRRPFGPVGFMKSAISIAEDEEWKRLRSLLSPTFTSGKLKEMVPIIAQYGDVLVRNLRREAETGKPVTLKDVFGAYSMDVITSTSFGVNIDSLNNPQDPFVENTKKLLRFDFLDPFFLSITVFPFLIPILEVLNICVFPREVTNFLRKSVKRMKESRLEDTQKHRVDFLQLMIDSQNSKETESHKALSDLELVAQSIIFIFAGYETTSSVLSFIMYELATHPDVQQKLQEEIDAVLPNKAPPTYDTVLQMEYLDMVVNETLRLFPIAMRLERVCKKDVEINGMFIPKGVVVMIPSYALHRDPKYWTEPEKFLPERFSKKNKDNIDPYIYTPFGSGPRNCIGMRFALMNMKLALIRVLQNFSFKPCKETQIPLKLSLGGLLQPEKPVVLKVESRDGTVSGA

OC[C@@H]1O[C@@H](n2cnc3c(Nc4ccccc4)ncnc32)[C@@H](O)[C@H]1O
inactive: activity change, negative = inhibition [1] 7.84% [at 38 µM] | activity change, negative = inhibition [2] 0.0847% [at 38 µM] | activity, negative = inhibition [3] -14.3% [at 38 µM] | Potency [4] > 46 µM | Potency [5] > 46 µM | Potency [6] | Potency [7] | outcome [8] | Potency [11] | Potency [12] | outcome [13] | outcome [14] | outcome [15]
active: Potency [9] 2.24 µM | Potency [10] 3.98 µM

C[N+](C)(C)CCN[N@@+]1(C)CCCc2ccccc21
inactive: activity change, negative = inhibition [1] -2.74% [at 7.69 µM] | activity change, negative = inhibition [2] -8.45% [at 7.69 µM] | activity, negative = inhibition [3] 7.61% [at 7.69 µM] | Potency [4] > 46 µM | Potency [5] > 9.22 µM | activity change, negative = inhibition [6] 4.98% [at 11.4 µM] | Potency [7]

COC1=CC(=O)CC(C)C12Oc1c(Cl)c(OC)cc(OC)c1C2=O (centres undefined)
inactive: activity change, negative = inhibition [1] -16.1% | activity change, negative = inhibition [2] -12.3% | activity, negative = inhibition [3] 4.38% | Potency [4] > 20.6 µM | Potency [16] | outcome [17]

Cc1ccc(C)n1Cc1ccc(C(=O)O)cc1
inactive: activity change, negative = inhibition [1] 2.78% | activity change, negative = inhibition [2] -7.86% | activity, negative = inhibition [3] 6% | Potency [4] > 20.6 µM
active: Potency [18] 1.41 µM

CC(=O)N[C@H](Cc1c[nH]c2ccccc12)C(=O)O
inactive: activity change, negative = inhibition [1] 3.17% [at 7.69 µM] | activity change, negative = inhibition [2] 4.78% [at 7.69 µM] | activity, negative = inhibition [3] 14.4% [at 7.69 µM] | Potency [4] > 46 µM | Potency [5] > 9.22 µM | activity change, negative = inhibition [6] 4.22% [at 11.4 µM]

CCCCC[C@H](O)CCCC(=O)O
inactive: activity change, negative = inhibition [1] -0.599% [at 38 µM] | activity change, negative = inhibition [2] -3.23% [at 38 µM] | activity, negative = inhibition [3] -28.6% [at 38 µM] | Potency [4] > 46 µM | Potency [5] > 46 µM | Potency [6] | Potency [7] | outcome [8] | Potency [10] | Potency [19] | Potency [11] | Potency [12] | outcome [13] | outcome [14] | outcome [15]
active: Potency [9] 5.01 µM

Nc1ccn([C@@H]2O[C@@H](CO)[C@@H](O)[C@H]2O)c(=O)n1
inactive: activity change, negative = inhibition [1] 10.7% [at 38 µM] | activity change, negative = inhibition [2] -7.43% [at 38 µM] | activity, negative = inhibition [3] 19% [at 38 µM] | Potency [4] > 46 µM | Potency [5] > 46 µM | Potency [6] | Potency [7] | outcome [8] | Potency [20] | Potency [11] | Potency [12] | outcome [13] | outcome [14] | outcome [15]

CC(=O)O[C@@H]1C[C@]2(C)[C@H](C[C@@H](O)[C@H]3[C@@]4(C)CC[C@@H](O)[C@@H](C)[C@@H]4CC[C@@]32C)/C1=C(\CCC=C(C)C)C(=O)O
inactive: activity change, negative = inhibition [1] -14.6% [at 38 µM] | activity change, negative = inhibition [2] -0.766% [at 38 µM] | activity, negative = inhibition [3] 11.2% [at 38 µM] | Potency [4] > 46 µM | Potency [5] > 46 µM | Potency [6] | Potency [7] | outcome [8] | Potency [10] | Potency [11] | Potency [12] | outcome [13] | outcome [14] | outcome [15]

O=C(CSc1ncnc2nc[nH]c12)c1ccccc1
inactive: activity change, negative = inhibition [1] -9.01% [at 7.69 µM] | activity change, negative = inhibition [2] 11.7% [at 7.69 µM] | activity, negative = inhibition [3] 1.65% [at 7.69 µM] | Potency [4] > 46 µM | Potency [5] > 9.22 µM | activity change, negative = inhibition [6] -0.309% [at 11.4 µM] | Potency [7]

Cc1cc(N2CCCCC2)nc2ccc(Cc3ccc4nc(N5CCCCC5)cc(C)c4c3)cc12
inactive: activity change, negative = inhibition [1] -0.0465% [at 7.69 µM] | activity change, negative = inhibition [2] -1.68% [at 7.69 µM] | activity, negative = inhibition [3] 8.27% [at 7.69 µM] | Potency [4] > 46 µM | Potency [5] > 9.22 µM | activity change, negative = inhibition [6] 13.5% [at 11.4 µM]

O=C(O)[C@@H]1CCCN[C@H]1C(=O)O
inactive: activity change, negative = inhibition [1] 13% [at 38 µM] | activity change, negative = inhibition [2] -7.71% [at 38 µM] | activity, negative = inhibition [3] -12.9% [at 38 µM] | Potency [4] > 46 µM | Potency [5] > 46 µM | Potency [6] | Potency [7] | outcome [8] | Potency [9] | Potency [10] | Potency [19] | Potency [12] | outcome [13] | outcome [14] | outcome [15]

N[C@H](Cc1ccc(F)cc1)C(=O)O
inactive: activity change, negative = inhibition [1] 14.8% [at 38 µM] | activity change, negative = inhibition [2] -1.52% [at 38 µM] | activity, negative = inhibition [3] -8.01% [at 38 µM] | Potency [4] > 46 µM | Potency [5] > 46 µM | Potency [6] | Potency [7] | outcome [8] | Potency [10] | Potency [12] | outcome [13] | outcome [14] | outcome [15]
